This is a sample that favours compounds with a hit; in the whole collection about 3.9% have one here.
SARS 3CLpro inh = SARS-CoV 3CLpro protease inhibition. recombinant SARS-CoV 3CLpro, quenched FRET peptide cleavage. inhibition, % at 6 µM. 290,000 compounds, 0.14% hits; in the data active = inhibition above about 12%
Anthrax LF inh2 = anthrax lethal factor protease inhibition; P15917; inhibition, % at 10 µM; 360,000 compounds, 0.12% hits; multiplex microsphere protease cleavage assay, LF; note: plate controls were buffer without enzyme for full effect and enzyme alone for no effect
Target sequence (P15917 whole entry, looked up): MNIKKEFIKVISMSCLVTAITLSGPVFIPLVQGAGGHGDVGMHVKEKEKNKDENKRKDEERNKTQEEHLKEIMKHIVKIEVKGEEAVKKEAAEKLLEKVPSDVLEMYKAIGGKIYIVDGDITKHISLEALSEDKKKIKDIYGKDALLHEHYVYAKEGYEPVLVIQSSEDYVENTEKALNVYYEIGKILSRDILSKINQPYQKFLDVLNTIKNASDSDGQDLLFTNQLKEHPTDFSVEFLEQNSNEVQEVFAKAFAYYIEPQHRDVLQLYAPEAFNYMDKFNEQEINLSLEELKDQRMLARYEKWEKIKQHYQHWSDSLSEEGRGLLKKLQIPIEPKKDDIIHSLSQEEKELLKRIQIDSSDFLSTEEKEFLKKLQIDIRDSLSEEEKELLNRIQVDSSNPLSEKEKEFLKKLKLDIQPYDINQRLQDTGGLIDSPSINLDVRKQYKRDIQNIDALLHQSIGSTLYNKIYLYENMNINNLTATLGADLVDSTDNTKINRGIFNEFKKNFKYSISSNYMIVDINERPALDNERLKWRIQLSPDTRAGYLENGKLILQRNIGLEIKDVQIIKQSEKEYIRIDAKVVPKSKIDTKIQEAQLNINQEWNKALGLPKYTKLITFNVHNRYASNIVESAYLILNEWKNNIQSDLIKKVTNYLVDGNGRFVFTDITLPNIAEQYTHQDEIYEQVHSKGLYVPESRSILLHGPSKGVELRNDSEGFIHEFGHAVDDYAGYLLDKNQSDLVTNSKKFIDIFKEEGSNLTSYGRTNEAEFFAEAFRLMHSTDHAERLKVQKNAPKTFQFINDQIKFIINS
CCHFV vOTU inh = blocks the CCHF virus ovarian tumor domain protease; CCHFV vOTU protease, Pep-AMC fluorescence; inhibition, % at 11.5 µM; 370,000 compounds, 0.55% hits; in the data active = inhibition above about 30%; note: 0% = vehicle wells with enzyme and 100% = no enzyme wells
Bead autofluor = flagged as autofluorescent in microsphere protease counterscreen. compound autofluorescence counterscreen, microsphere flow cytometry; stronger effect = higher value. AID 624483. fluorescence intensity (no concentration beside the values). 360,000 compounds, 3.1% hits; in the data active = fluorescence intensity above about 16000; inconclusive = no clear call, values can overlap the other calls
BoNT F protease = BoNT F light chain protease inhibition; inhibition, % at 10 µM; 360,000 compounds, 0.22% hits; Multiplex microsphere protease cleavage assay, flow cytometry; AID 588497; in the data active = inhibition above about 35%, passing the limit was not always enough; inconclusive = no clear call, values can overlap the other calls; note: plate controls were buffer without enzyme for full effect and enzyme alone for no effect
BoNT A protease = blocks Botulinum neurotoxin A light chain protease. multiplex microsphere protease substrate cleavage, flow cytometry. 360,000 compounds, 0.17% hits. inhibition, % at 10 µM; note: plate controls were buffer without enzyme for full effect and enzyme alone for no effect
The depositor's hits bear a star; ? = inconclusive; nt = no result given. Cut-off read from the data, not from the text of the source, unless noted: active = inhibition above about 30%; inconclusive = no clear call, values can overlap the other calls; inactive = below that.

SMILES	SARS 3CLpro inh	Anthrax LF inh2	CCHFV vOTU inh	Bead autofluor	BoNT F protease	BoNT A protease
COC(=O)CSc1nc(N)c2c3c(sc2n1)CCCC3	-3	-2	-9	2829	3	0
COc1ccc(/C(C)=N\NC(=O)c2ccco2)cc1	nt	nt	3	nt	nt	nt
COC(=O)c1ccccc1NC(=O)C1CCCN(S(=O)(=O)c2ccccc2)C1 (stereo unspecified)	1	3	-4	19578*	4	?
CN(C)[C@H]1CCN(c2cccc3c2S(=O)(=O)N(C2CC2)CCCO3)C1	nt	nt	1	nt	nt	nt
CCCC(=O)OC12CCCN(C1)/C(=C/c1cccc(OC)c1)C2 (stereo unspecified)	nt	nt	2	nt	nt	nt
O=C(Nc1ncc2c(n1)-c1ccccc1CC2)c1ccc(Cl)cc1	1	2	-2	22185*	3	2
O=C(COC(=O)CNC(=O)C12CC3CC(CC(C3)C1)C2)Nc1ccccc1	-6	-16	3	19773*	11	?
O=C1N(CN2CCN(Cc3ccccc3)CC2)c2ccccc2C12OCCCO2	4	3	-11	4344	-3	0
Nc1[nH]c(C(=O)c2ccccc2)c(-c2ccc(Br)cc2)c1C(=O)c1ccccc1	nt	nt	20	nt	nt	nt
C=CCOc1c(Br)cc(CNc2ccc(NC(=O)C(C)C)c(OC)c2)cc1OC	3	-9	13	20313*	5	?
CCc1ccc(CNCCSc2nnnn2C)cc1	-3	-1	8	23525*	-6	-1
COc1cccc(NC(=O)CNC(=O)c2ccc(OC)c(OC)c2)c1	2	-6	1	4182	-12	-1
CCOC(=O)C1=C(C)NC2=C(C(=O)CC(C)(C)C2)C1c1cccc(C)n1 (stereo unspecified)	-7	-1	-39	20812*	-2	-1
CC(C)(C)c1cc(NC(=O)c2ccco2)no1	-6	0	-10	5608	-2	1
C[C@H]1C2CC(OC(=O)NCc3ccccc3)C(C2)[C@H]2CCCCN21 (stereo partly specified)	nt	nt	2	nt	nt	nt
CCC(CO)[n+]1c(C)cc(/C=C2\Sc3ccccc3N2Cc2ccccc2)cc1C (stereo unspecified)	-4	36*	14	10304	4	40*
COc1ccc(NC(=O)C2OC3OC(C)(C)OC3C3OC(C)(C)OC23)cc1 (stereo unspecified)	5	0	-9	23845*	-1	-1
COc1cc2c(cc1NC(=O)CCCCCN1C(=O)CCC1=O)oc1ccccc12	-2	0	-8	24230*	-2	0
CCOC(=O)/C(C#N)=C1/C=CN(c2ccccc2)C=N1	3	-2	14	4666	-17	-1
C[C@H]1C2CC(OC(=O)NCCCc3ccccc3)C(C2)[C@H]2CCCCN21 (stereo partly specified)	nt	nt	-6	nt	nt	nt
COCC#Cc1ccc2c(c1)O[C@H](CN(C)C(=O)c1ccccc1)[C@@H](C)CN([C@H](C)CO)S2(=O)=O	nt	nt	20	nt	nt	nt
Cc1ccc(-n2c(SCC(=O)N/N=C/C=C\c3ccco3)nnc2-c2ccccc2)cc1	nt	nt	15	nt	nt	nt
CC(=O)N1CCN(S(=O)(=O)c2ccc(C)cc2)C1C (stereo unspecified)	nt	?	-6	?	?	?
COC(=O)c1ccc(CSc2nc(C)nc3sc(C)c(C)c23)o1	-1	0	2	22019*	5	1
Cc1snc(S(=O)(=O)Cc2ccccc2Cl)c1C#N	-12	-3	3	21018*	-1	-1
SMILES	SARS 3CLpro inh	Anthrax LF inh2	CCHFV vOTU inh	Bead autofluor	BoNT F protease	BoNT A protease
O=C(Cn1cnc2ccccc21)NCCCN1CCOCC1	1	-3	18	24254*	-7	-4
Cn1nc(-c2ccc(C(=O)N3CCN(CCO)CC3)cc2)c2ccccc2c1=O	-2	-1	-6	21691*	4	?
COc1cccc(C(=O)NC2=NCCS2)c1OC	-1	-7	-9	19499*	-1	?
COc1ccccc1CNC(=O)c1ccc(NS(C)(=O)=O)cc1	-3	3	8	6854	-18	-1
CCOC(=O)c1ccc(NC(=O)CC2C(=O)N(c3ccccc3)C(=O)N2CCCOC)cc1 (stereo unspecified)	0	-4	-15	19974*	-1	0
CCC(Oc1ccccc1)C(=O)Nc1ccc(S(=O)(=O)NCC2CCCO2)cc1 (stereo unspecified)	3	-4	-1	20336*	1	1
COc1ccc(NC(=O)N2CCC(c3nc4ccc(Cl)cc4[nH]3)CC2)cc1OC	nt	nt	-6	nt	nt	nt
COCCn1c(SCC(=O)Nc2ccc(S(=O)(=O)N3CCOCC3)cc2)nc2ccccc21	3	-6	-5	23038*	-4	?
Cc1ccc(COc2ccsc2-c2n[nH]c(=S)n2C)cc1	-2	-2	6	22046*	3	2
CCCCN1CCS(=O)(=O)N(Cc2ccc(Cl)cc2)C(C(=O)OC)C1 (stereo unspecified)	nt	nt	0	nt	nt	nt
CCCc1ncc(C(=O)c2ccc(OC)cc2)n1C	-3	-1	10	24262*	-5	-3
CCC(CO)NCc1ccc(OC2CCCC2)cc1 (stereo unspecified)	-5	-1	-4	23277*	-10	-3
O=C(CCS(=O)(=O)Cc1ccc(Cl)cc1)NCCCN1CCN(c2ccccc2F)CC1	0	0	8	22031*	-6	-3
Nc1ccc(CNc2ncn[nH]2)cc1	4	-4	-4	3261	-2	1
CCc1c(C)nc2ncnn2c1N1CCC(C(=O)N2CCN(c3ccc(F)cc3)CC2)CC1	3	-1	-10	24650*	-6	?
Cc1cccc2sc(NC(=O)Cn3cccc3)nc12	-3	2	12	6057	-10	-1
CC1=CCC(C(=O)O)(C(=O)N/N=C/c2cccs2)C(c2ccc(Cl)cc2)C1 (stereo unspecified)	5	-2	26	19841*	0	2
O=C(Nc1ccc(NS(=O)(=O)c2ccccc2)cc1)c1ccccc1	-1	-12	4	4015	-20	-3
CC(C)Oc1ccc(NC(=O)CCC(=O)O)cc1	-7	-1	1	16641*	0	-1
FC(F)(F)c1cc(Oc2ccccc2Cl)nc(-c2ccccn2)n1	4	-1	-6	21573*	0	2
CN1CCN(c2ccccc2NC(=O)COc2ccc(Br)cc2)CC1	3	-2	7	21142*	2	4
O=C(NC(Cc1ccccc1)C(=O)NCc1ccccn1)c1ccco1 (stereo unspecified)	0	-4	1	17464*	-7	-2
O=S(=O)(c1ccc(Cl)s1)N1CCC(Cc2ccccc2)CC1	-1	0	-5	23306*	-5	-3
O=C(Nc1ccccc1)N1CCOCC1	3	-5	3	6476	3	0
O=C(c1cc(-c2cccs2)on1)N1CCN(c2ccccc2)CC1	0	2	nt	8264	-2	-1
CCc1ccc(NC(=O)C(CC)Sc2nc3cc4c(cc3c(=O)n2Cc2ccco2)OCO4)cc1 (stereo unspecified)	5	-2	-1	20624*	-3	?
O=C1c2ccccc2C(=O)N1C/C=C/c1ccccc1	-6	3	9	3971	-3	0
COc1ccc(S[C@]2(C(=O)N3CCN(C(C)=O)CC3)CC(=O)N(C(=O)CCc3ccccc3)[C@@H]2c2ccc(OC)cc2)cc1	nt	nt	9	nt	nt	nt
CCOC(=O)CN1C(=O)[C@]2(OCCC=C[C@H]2C)c2c(Br)cccc21	nt	nt	-4	nt	nt	nt
O=C(O)C1C2C=CC(C2)C1C(=O)NCCCn1ccnc1 (stereo unspecified)	5	-2	1	22134*	0	0
